According to PubChem BioAssay AID425 (Sanford-Burnham Center for Chemical Genomics, 2006):
Several values for one entry are separate records, joined by “and”; a condition that tells them apart may be missing. Equal entries are not always repeated. The campaign covered roughly 110,000 compounds. About 190 (0.17%) were called active. Cut-off read from the data, not from the text of the source: active = inhibition above about 50%; inactive = the rest. This excerpt belongs to a sample that is enriched for actives. Entries with a potency or affinity are not part of this list.

target: Dual specificity protein phosphatase 6 (Rattus norvegicus) (UniProt Q64346); assay: inhibition of rat DUSP6 enzyme activity – biochemical, in vitro, primary screen (AID 425); details: recombinant MKP-3 phosphatase activity, fluorescence; at 20 µM; hits give high values;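 note: plate controls were vehicle for no effect and reference inhibitor for full effect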
Sequence (Q64346 whole entry, looked up): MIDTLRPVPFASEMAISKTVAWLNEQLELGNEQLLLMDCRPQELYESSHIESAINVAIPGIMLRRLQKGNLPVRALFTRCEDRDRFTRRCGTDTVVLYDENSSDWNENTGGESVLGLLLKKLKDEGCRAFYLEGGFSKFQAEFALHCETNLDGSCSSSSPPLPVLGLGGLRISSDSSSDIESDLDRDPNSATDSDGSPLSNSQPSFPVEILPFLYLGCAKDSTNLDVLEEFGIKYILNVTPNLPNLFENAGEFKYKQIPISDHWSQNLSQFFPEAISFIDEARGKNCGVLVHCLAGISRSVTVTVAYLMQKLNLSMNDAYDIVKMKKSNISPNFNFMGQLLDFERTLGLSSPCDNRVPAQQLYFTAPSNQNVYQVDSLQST

SMILES | inhibition
Cc1cc2nc3s/c(=C/c4ccc(-c5ccc(Cl)cc5)o4)c(=O)n3c2cc1C | 0.8% (inactive)
O=C(Nc1ccc(-c2nc3ccccc3[nH]2)cc1)c1ccccc1 | -0.7% (inactive)
O=C(Nc1ccc(C(=O)N2CCOCC2)cc1)Nc1cccc2ccccc12 | 2% (inactive)
O=C1C=Cc2ccccc2/C1=N/Oc1ccc2noc3c2c1C(=O)c1ccccc1-3 | 65.3% (active)
O=C1NC(=S)N(c2ccccc2F)C(=O)/C1=C/c1ccc(OCc2cccc(C(=O)O)c2)cc1 | 68.5% (active)
Cc1ccc2[nH]c(C)c(CC(=O)N/N=C/c3cccnc3)c2c1 | -2% (inactive)
CCOc1cc(-c2noc(CCC(=O)Nc3cccnc3)n2)ccc1OC | -11.2% (inactive)
Cn1c(=O)oc2cc(S(=O)(=O)Nc3ccc(Cl)cc3F)ccc21 | -2.1% (inactive)
Cc1cc(Br)cc(C)c1NC(=O)c1ccc2c(c1)OCCO2 | 82.6% (active)
O=C(Cc1ccccc1)Nc1cc(C(=O)O)cc(C(=O)O)c1 | 0.2% (inactive)
O=C1CCCC2=C1C(c1ccc(Cl)cc1)Nc1ccccc1N2 (stereo unspecified) | 0.4% (inactive)
COc1ccc(/C=C/C(=O)Nc2ccc(C)c([N+](=O)[O-])c2)cc1OC | -0.5% (inactive)
CC(C)(C)C1=CC(N)=C(C(C)(C)C)C(=O)C1=O | 86.4% (active)
CCOC(=O)c1ccc(NC(=O)CN(c2ccccc2OC)S(=O)(=O)c2ccccc2)cc1 | -2.1% (inactive)
CCN(CC)C(=O)CSc1nc2cccnc2n1-c1ccccc1OC | -6.6% (inactive)
CC(C)(C)C(=O)/C=C(\N)c1ccccn1 | -3.7% (inactive)
COc1ccc(/C=C2\SC(=O)N(CC(=O)Nc3nccs3)C2=O)cc1OC | 0% (inactive)
Cn1c(O)c(/C=C2/C=CC=N2)c(=O)n(-c2ccccc2)c1=S | 95.6% (active)
O=C(N/N=C\c1cn(Cc2ccc(Cl)c(Cl)c2)c2ccccc12)c1ccc([N+](=O)[O-])cc1 | -0.1% (inactive)
CCOC(=O)C1C(=O)CC(C)(O)C(C(=O)OCC)C1c1ccc(OCC)cc1 (stereo unspecified) | 0.2% (inactive) and -2.5% (inactive)
O=c1c[n+]([O-])c2ccccc2n1OCc1ccccc1 | 0% (inactive)
COc1ccc(-n2c(C)cc(C)nc2=O)cc1 | -1.5% (inactive)

SMILES | inhibition
NC(=S)n1[nH]c(-c2ccccc2)c(N=Nc2ccc(C(=O)O)cc2)c1=O | -0.5% (inactive)
CN(Cc1ccccc1)c1oc(-c2ccco2)nc1C#N | -1.5% (inactive)
COc1ccc(S(=O)(=O)/N=C2\C=C(Br)C(=O)c3ccccc32)cc1 | 97.9% (active)
CCn1c(/N=C/c2c(O)ccc3ccccc23)nc2ccccc21 | 78.4% (active)
Nc1ccc(S(=O)(=O)O)c2cccc(S(=O)(=O)O)c12 | -2.3% (inactive)
Cc1c(NC(=O)COc2ccccc2[N+](=O)[O-])cccc1-c1nc2ncccc2o1 | 59.4% (active)
CCN(CC)c1ccc(/C=N/NC(=O)Cn2nnc(-c3ccccc3)n2)c(O)c1 | 0.8% (inactive)
Cc1cc2c(cc1Br)NC(=O)C2=O | 1.5% (inactive)
Cc1ccc(S(=O)(=O)Nc2cc(Sc3nc4ccccc4[nH]3)c(O)c3ccccc23)cc1 | 8.1% (inactive)
O=[N+]([O-])c1ccc(C=Nc2ccc(Cl)c([N+](=O)[O-])c2)s1 | 67.5% (active)
O=c1/c(=C/c2ccc(-c3ccc(Cl)cc3)o2)sc2nc3ccccc3n12 | -1.6% (inactive)
O=C1NC(=S)N(c2ccccc2F)C(=O)/C1=C/c1ccc(Sc2ccccc2)o1 | 7.1% (inactive)
CCCCSc1nc(C)c(CC(=O)OC)c(=O)[nH]1 | -20.2% (inactive)
O=C1NN(c2ccccc2)C(=O)/C1=C/c1ccc(-c2cccc([N+](=O)[O-])c2)o1 | 6.9% (inactive)
COc1cc2c(C#N)c(N3CCCCC3)nc(N)c2c(N)n1 | 8% (inactive)
O=C(NCC1CCCO1)c1cnn2c1NC(c1ccco1)CC2C(F)(F)F (stereo unspecified) | -1.8% (inactive)
Cc1ccc(OCCOc2ccc(C=O)cc2)cc1C | 1.6% (inactive)
O=C1c2ccccc2C(=O)c2c1c(-c1ccccc1)nn2-c1ccccc1 | 1.2% (inactive)
CN(C(=S)Nc1ccccc1)c1ccccc1 | 50.8% (active)
O=C(NCCNc1ccc(Cl)cc1[N+](=O)[O-])c1ccccc1Cl | 1.9% (inactive)
Cc1cccc(C=Nc2ccccc2O)c1O | -0.6% (inactive)
O=C(CSc1ccccn1)N/N=C\c1c[nH]c2ccccc12 | -0.6% (inactive)

SMILES | inhibition
Cc1ccccc1S(=O)(=O)N=C1C=CC(=O)C(Cl)=C1 | 3.1% (inactive)
O=C(O/N=C1/CCCc2c1sc1nc3n(c(=O)c21)CCCCC3)c1ccc([N+](=O)[O-])cc1 | -4.1% (inactive)
O=C1N/C(=N\N=C\c2cccc([N+](=O)[O-])c2)SC1Cc1cccc(Cl)c1Cl (stereo unspecified) | -3% (inactive)
COc1ccc(N(CC(=O)NCC2CCCO2)S(=O)(=O)c2c(C)noc2C)cc1 (stereo unspecified) | -8.1% (inactive)
c1ccc(-c2noc(C34CC5CC(CC(C5)C3)C4)n2)nc1 | -5.1% (inactive)
CCOC(=O)c1sc2nc(SCC(=O)NCc3ccco3)n(Cc3ccccc3)c(=O)c2c1C | -3.7% (inactive)
CCOc1ccc(NC(=O)CSc2nc3ccc(OC)cc3[nH]2)cc1 | -0.2% (inactive)
Cc1ccc(-n2c3c(cc(C(=O)NCCCN4CCOCC4)c2=O)C(=O)CC(C)(C)C3)cc1 | -7.6% (inactive)
Cc1ccc(/C(O)=C(\C#N)c2nc3ccccc3[nH]2)cc1 | 5.3% (inactive)
O=[N+]([O-])c1ccc(C(O)CN2CCN(C/C=C/c3ccccc3)CC2)cc1 (stereo unspecified) | 3.6% (inactive)
Cc1cc([N+](=O)[O-])ccc1N1C(=O)c2ccccc2C1=O | -1.5% (inactive)
Cc1cc(O)c2c(-c3ccccc3)cc(=O)oc2c1 | -1.9% (inactive)
COc1ccccc1-c1nc(C#N)c(N2CCC(Cc3ccccc3)CC2)o1 | 3.6% (inactive)
c1ccc(-c2nc(C3COc4ccccc4O3)cs2)cc1 (stereo unspecified) | -4.2% (inactive)
CC(C)(C)c1cc(Br)ccc1OCC(=O)Nc1ccc2c(c1)OCCO2 | 6.4% (inactive)
O=C1NC(=S)N/C1=C/c1ccc(-c2cccc(Br)c2)o1 | 0.8% (inactive)
Cc1nn(-c2ccccc2)c(C)c1Sc1ccc(Br)cc1 | 0.2% (inactive)
CC(=O)c1ccc(NC2=C(Cl)C(=O)c3ccccc3C2=O)cc1 | -8.2% (inactive)
Oc1cccc(C=Nc2ccc(Cl)c(Cl)c2)c1 | -1.5% (inactive)
CC(C)(C)NC(=O)C(=O)N/N=C/c1ccc(Cl)cc1 | -3.9% (inactive)
COc1ccc(-n2c(O)c(/C=C3\C=CC=N3)c(=O)[nH]c2=O)cc1 | 2.1% (inactive)
Oc1ccc(C=Nc2ccc(O)cc2)cc1 | 51% (active)
